# Source: PubChem BioAssay (several laboratories)
# Most compounds without a hit are left out; they make up all but 3.9% or so of the library.
# SKKanGAS inh: SKKanGAS growth inhibition | S. pyogenes SKKanGAS, kanamycin growth, BacTiter-Glo, 6 h | inhibition, % at 7.5 µM | actives 1.3% (n = 300,000);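 active = mean replicate score, as percent of positive control median, at least 50; inconclusive = mean below 50 but one replicate at or above 50; inactive = mean and every replicate below 50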;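 also: strain carries kanamycin resistance gene driven by streptokinase promoter and grows in 40 µg/ml kanamycin; loss of luminescence reflects streptokinase promoter inhibition or plain growth inhibition; 0% = median of DMSO wells and 100% = positive control at its reference dose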
# PHOSPHO1 block: PHOSPHO1 (human) inhibition; recombinant PHOSPHO1, absorbance phosphatase assay; AID 1565; Q8TCT1; inhibition, % at 13.3 µM; actives 1.1% (n = 290,000); in the data active = inhibition above about 60%
# WT yeast gro inh: growth inhibition of WT yeast, mitochondrial fusion screen; mitochondrial fusion phenotypic screen, WT strain; inhibition, % at 10 µM; actives 2.1% (n = 190,000); AID 1362; in the data active = inhibition above about 58%; tested in S. cerevisiae
# TPT1 inh: blocks Candida albicans tRNA 2'-phosphotransferase. AID 1962. inhibition, % at 5 µM. recombinant caTPT1, FP RNA substrate dephosphorylation. actives 0.81% (n = 300,000);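 active = inhibition above the mean of all tested compounds plus 3 SD, set per screening campaign, cut at about 24% in these data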;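 also: plate controls were DMSO alone for no effect and ferristatin control at 100 nM for full effect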
# Platelet DG rel: platelet dense granule release activity. actives 0.22% (n = 300,000). inhibition, %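 (compounds screened at 7.5 µM in platelet-rich plasma)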. human platelet-rich plasma, SFLLRN dense granule ATP release, luminescence. AID 1663;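 active = mean replicate score, as percent of positive control, at or above 50; inconclusive = mean below 50 but at least one replicate at or above 50; inactive = mean and every replicate below 50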
# Rtt109 Vps75: C. albicans Rtt109 histone acetyltransferase inhibition. purified Rtt109/Vps75, ThioGlo CoA-SH fluorescence, 4 h. inhibition, % at 34.9 µM. actives 0.16% (n = 330,000);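 active = inhibition of at least 50% in every replicate; inconclusive = best replicate reaches 50% inhibition but some replicates fall short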
# Target sequence (Q5AAJ8 whole entry, looked up): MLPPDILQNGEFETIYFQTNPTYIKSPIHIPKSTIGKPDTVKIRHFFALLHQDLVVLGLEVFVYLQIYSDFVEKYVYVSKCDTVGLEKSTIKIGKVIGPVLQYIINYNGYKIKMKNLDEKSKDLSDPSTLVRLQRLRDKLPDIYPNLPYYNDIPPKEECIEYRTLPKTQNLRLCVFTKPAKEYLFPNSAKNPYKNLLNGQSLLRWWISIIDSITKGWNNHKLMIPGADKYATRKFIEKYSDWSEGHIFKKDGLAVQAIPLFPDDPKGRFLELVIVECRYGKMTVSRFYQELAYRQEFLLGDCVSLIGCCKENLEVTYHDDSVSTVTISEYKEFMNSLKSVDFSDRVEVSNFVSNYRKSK
# Starred values were filed as active, the others as inactive; ? = inconclusive; . = no result given.
SMILES,SKKanGAS inh,PHOSPHO1 block,WT yeast gro inh,TPT1 inh,Platelet DG rel,Rtt109 Vps75
COC(=O)c1[nH]c2ccc(C)cc2c1NC(=O)CN1CCc2cc(OC)c(OC)cc2C1,15,69*,14,-2,3,-3
c1ccc(C2C3=C(Nc4ncnn42)c2ccccc2CCC3)cc1 (stereo not drawn),3,9,8,4,-8,-2
Cc1onc(-c2ccccc2)c1C(=O)N/N=C/c1cccs1,-2,47,.,2,6,-8
Brc1ccc2c(c1)OCCOCCOc1cc(Br)ccc1OCCOCCOCCO2,1,-21,80*,-7,0,0
CN(C)CCCN(C(=O)c1ccc2c(c1)CCCC2)c1nc2ccc(Cl)cc2s1,2,1,80*,-1,-5,1
CCCS(=O)(=O)c1nnnn1-c1cccc(OC)c1,-6,0,76*,0,4,17
FC(F)(F)c1nc(N2CCN(c3ccccc3)CC2)nc2c1CCCCC2,68*,35,16,6,11,-1
CC1(C)CC(n2c(NCCO)nc3c(c2=O)C2(CCCC2)Cc2ccccc2-3)CCO1 (stereo not drawn),4,-7,20,0,-6,27
COc1ccc(-c2cc(CCC(=O)N3CCN(c4cc(C)ccc4C)CC3)[nH]n2)cc1,.,.,.,.,.,2
CN1CCN(C(=S)c2ccc(Br)cc2)CC1,3,61*,-19,-1,-1,-3
COc1cc2ccccc2ccc1=NO,.,.,.,.,.,4
COc1ccccc1-c1cc(=O)c2c(O)ccc([N+](=O)[O-])c2o1,70*,18,.,-3,-3,4
COc1ccc(-c2sc3ccccc3c2C#CC2(O)CCCCC2)cc1,101*,21,.,3,1,4
COC(=O)c1ccc(CSc2nc3scc(-c4cccs4)c3c(=O)[nH]2)o1,29,72*,13,11,13,5
Cc1nn(-c2cc(C)c3ccccc3n2)c2c1C1C(C2)C1(C)C (stereo not drawn),18,-7,63*,1,8,-2
CC(C)C(=O)Nc1ccc(NC(=S)NC(=O)c2ccccc2F)cc1,5,13,.,-1,?,5
COc1ccc2c(COC(=O)c3ccc(C)c(S(=O)(=O)N4CCOCC4)c3)cc(=O)oc2c1,.,.,.,.,.,2
O=C(Nc1ccc(O)c(-c2nc3ccccc3s2)c1)c1cc(=O)c2ccccc2o1,-4,3,-12,0,12,56*
Cc1ccc(-n2nc3c(c2NC(=O)C(C)(C)C)CSC3)c(C)c1,-3,88*,10,-2,-13,2
Cc1ccc(CNC(=O)CCC(=O)Nc2nnc(C)s2)cc1,-1,49,.,2,-9,-5
CCC(C(=O)N1CCN(S(=O)(=O)c2ccc(F)cc2)CC1)c1ccccc1 (stereo not drawn),.,.,.,.,.,5
COc1ccc(C(=O)OCC(=O)Nc2cccc(S(=O)(=O)NC3=NCCCCC3)c2)cc1[N+](=O)[O-],.,.,.,.,.,-8
N=c1c2c(n(Cc3cccc(Cl)c3)c3c1CCC3)CCCC2,0,-23,62*,-2,6,-2
COc1ccc(C(=O)NNC(=S)NC(=O)c2ccco2)cc1,81*,12,48,-1,4,19
CCOC(=O)c1c(OCC)[nH]c2c1cc(O)c1ccccc12,34,67*,59*,-25,-5,?
SMILES,SKKanGAS inh,PHOSPHO1 block,WT yeast gro inh,TPT1 inh,Platelet DG rel,Rtt109 Vps75
S=C(NCC1CCCO1)N1CCN(c2nc(-c3ccc(Cl)cc3)cs2)CC1 (stereo not drawn),9,23,67*,4,-2,1
CCN1CCN(CCNC(=O)c2ccc(CS(=O)c3ccc(Br)cc3)o2)CC1 (stereo not drawn),29,37,.,-2,4,-2
COCCNC(=S)NCCc1ccc(Cl)cc1Cl,3,-10,70*,-1,-4,0
NC1=NC(=Nc2cccc(S(N)(=O)=O)c2)c2ccccc21,-7,16,.,-2,18,-12
NNC(=S)Nc1ccc(C(F)(F)F)cc1Cl,61*,25,.,3,1,-10
O=C(Nc1ccc(N2CCN(C(=O)c3ccco3)CC2)c(Cl)c1)c1c(F)c(F)c(F)c(F)c1F,50*,-11,17,-8,5,2
CNC(=S)N1CCN(c2c(F)cc3c(=O)c(C(=O)O)cn(C4CC4)c3c2OC)CC1C (stereo not drawn),104*,-7,-13,3,-3,-13
CC(C)Cc1ccc(C(C)NC(=O)Cc2ccc(S(=O)(=O)N3CCOCC3)s2)cc1 (stereo not drawn),2,.,.,3,-10,-2
COc1ccccc1NC(=O)CSc1nnc(CC(=O)Nc2ccccc2F)n1C,-12,39,.,1,-12,-5
C#CCOCCOCCOCCNc1nc(N2CCOCC2)nc(N2CCN(C(=O)[C@H](CO)n3cc([C@@H](N)C(C)C)nn3)CC2)n1,.,.,.,.,.,11
N#CC(C#N)=NNc1ccc([N+](=O)[O-])cc1,86*,13,.,17,9,10
CC(OC(=O)CCN1C(=O)C2CC=CCC2C1=O)C(=O)Nc1ccc(F)cc1 (stereo not drawn),.,.,.,.,.,9
O=C(c1cccc(S(=O)(=O)Nc2ccccc2Cl)c1)N1CCN(c2ccccc2O)CC1,.,.,.,.,.,1
CCC(C)N1C(=O)N(c2cccc(Cl)c2)C(C)(O)CC1(C)C (stereo not drawn),-5,16,.,1,6,-8
O=C(c1ccco1)N1CCN(C(=S)Nc2ccc(Br)cc2Cl)CC1,-3,37,.,.,3,20
CCn1c(=O)cc(SCC(=O)N2CCN(c3ccccc3OC)CC2)c2ccccc21,4,63*,-7,-1,-15,11
Cc1ccc(S(=O)(=O)NC2CCCC2)cc1C,2,5,-20,-1,.,-1
CCOC(=O)N1CCN(C(=O)CN(C)S(=O)(=O)c2ccc3c(c2)C(C)(C)C(=O)N3C)CC1,-24,-7,68*,-2,-3,-5
COc1ccc(-n2nnnc2SCC(=O)Nc2c(C)n[nH]c2C)cc1,.,.,.,.,.,-1
CCC(C)[C@H](NC(=O)[C@@H]1CSC2c3ccccc3C(=O)N21)C(=O)N1CCCCC1 (stereo partly drawn),4,65*,.,-2,-6,-23
O=[N+]([O-])c1cc(Cl)c(O)c2ncccc12,51*,12,56,.,1,-47
Cc1ccc(S(=O)(=O)c2nc(S(C)(=O)=O)sc2N2CCCCC2C)cc1 (stereo not drawn),4,5,.,2,3,8
O=C(Nc1ccc(Cl)cc1)Nc1ccccc1C(=O)O,24,-12,-13,-1,53*,2
CCCC[n+]1ccn(C2=C([O-])c3ccccc3C(=O)/C2=N\S(=O)(=O)c2ccc(Cl)cc2)c1,61*,24,.,5,-15,-11
COC(=O)CSc1n[nH]c(-c2cccnc2)n1,-2,1,3,-4,-6,-18
COc1ccc(CCNC(=O)C2CCN(Cc3nc(-c4ccccc4F)oc3C)CC2)cc1OC,-3,9,-23,-3,1,-2
CC(C)C1Nc2c(O)cc(Cl)c([N+](=O)[O-])c2C2C=CCC21 (stereo not drawn),79*,22,83*,.,-3,20
